Compound activity from PubChem.
RecA splice inh: Mtb RecA intein splicing inhibition | cell-free RecA intein splicing, fluorescence | inhibition, % (concentration not given with the values) | P9WHJ3 | AID 2221 | 290,000 tested, 0.75% active; in the data active = inhibition above about 30%;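 also: 0% = vehicle wells and 100% = reference inhibitor control wells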
BJeLR viability: kills HRASV12-expressing BJeLR cells | inhibition, % (concentration not given with the values) | 300,000 tested, 0.17% active | AID 1554 | BJeLR (HRASV12) viability, CellTiter-Glo ATP luminescence, 48 h; in the data active = inhibition above about 50%
Mtb hypoxia rep: reduces hypoxia-regulated biosensor signal in M. tuberculosis; AID 1159583; M. tuberculosis hypoxia-regulated fluorescent reporter, fluorescence; 300,000 tested, 0.1% active; fluorescence inhibition, % (test concentration not listed); in the data active = fluorescence inhibition mostly above about 23%, no sharp cut-off; inactive = mostly below about 17%
PrP UTR inh: inhibition of PrP 5' UTR reporter expression | inhibition, % (test concentration not listed) | AID 488862 | cell-based PrP 5' UTR mRNA reporter, plate reader | 340,000 tested, 0.35% active; in the data active = inhibition above about 52%; also: 0 = median of the neutral control wells
PrPC TRFRET: inhibitors of human cell surface prion protein PrPC; P04156; TR-FRET read-out; inhibition, % at 13.8 µM; 370,000 tested, 0.43% active; AID 720596; in the data active = inhibition above about 24%; also: 0% = median of the test wells and 100% = reference compound wells
SARS 3CLpro inh: SARS-CoV 3CLpro protease inhibition | recombinant SARS-CoV 3CLpro, quenched FRET peptide cleavage | AID 1706 | inhibition, % at 6 µM | P0C6X7 | 290,000 tested, 0.14% active; in the data active = inhibition above about 12%
PrPC TRFRET cf: cell surface PrPC inhibition, TR-FRET confirmation; 1,500 tested, 65% active; cell surface PrPC level; shares compounds with PrPC TRFRET; AID 743200; inhibition, % at 13.8 µM; in the data active = inhibition above about 25%
LD9 tox: kills or reduces viability of LD9 cells in PrPc counter-screen | shares compounds with PrPC TRFRET | LD9 cells cytotoxicity, luminescence viability | inhibition, % at 13.8 µM | 1,500 tested, 29% active | AID 743201; in the data active = inhibition above about 9.5%
Numbers without * were called inactive; . = not tested or not shown. The list is not random: actives were taken first. Their share in the collection is about 1.4%.

SMILES	RecA splice inh	BJeLR viability	Mtb hypoxia rep	PrP UTR inh	PrPC TRFRET	SARS 3CLpro inh	PrPC TRFRET cf	LD9 tox
COc1cc(/C=C2\C(=O)N(c3ccccc3)N=C2C)ccc1Oc1ccc([N+](=O)[O-])cc1[N+](=O)[O-]	.	.	5	-12	-29	2	.	.
C[C@@H]1COC(=O)[C@H](Cc2ccc(F)cc2)C/C=C\C[C@@H](CC(=O)NCCO)C(=O)N1	.	.	.	-21	44*	.	7	-3
CCc1ccc(C(=O)NNc2cc(Cl)cc(Cl)c2)cc1	4	1	-7	-11	14	2	.	.
Cc1nc2ccccc2nc1SCC(=O)N1CCC(C)CC1	1	4	9	-7	55*	-1	50*	5
Cc1cc2cc(CNC(=O)C(C)Oc3ccccc3)ccc2n1C (stereo not given)	0	-6	.	-14	36*	-8	20	-5
Nc1c(C(=O)Nc2ccc3c(c2)OCCO3)nnn1Cc1cccc(Br)c1	3	9	9	-70	29*	.	21	-4
Cc1ccc(CSc2nc3ccccc3cc2C=O)cc1	-1	44	.	-12	2	-6	.	.
O=C(Nc1ccc2nsnc2c1)N1CCCCC1	-3	-3	.	-33	1	-1	.	.
COC(=O)Cc1c(C)c2ccc(OCC(=O)N3CCC(C)CC3)c(C)c2oc1=O	0	3	2	-24	28*	0	40*	4
CNC(=S)NN=Cc1ccc(OCc2ccccc2)c(Br)c1	.	.	3	.	.	.	.	.
COC(=O)CCCCCc1ccc(C(C)=O)s1	1	7	.	-11	63*	-2	77*	0
COc1cc(NS(=O)(=O)c2ccc(NC(=S)NC(=O)c3sc4ccccc4c3Cl)cc2)nc(OC)n1	10	5	5	-9	9	1	.	.
Cn1c(=O)cc(OCCCC(=O)Nc2cc(Br)ccn2)c2ccccc21	.	.	.	.	31*	.	47*	15*
Cc1nc2ccc(Br)cc2c2c1CC(CO)O2 (stereo not given)	0	-2	5	-7	29*	-5	35*	-6
O=C(c1ccc(Cl)c(Cl)c1)c1cc(-c2ccccn2)c(N2CCOCC2)s1	-46	2	-2	-8	41*	2	52*	5
N#CC1(c2ccccc2)CCCN1C(=O)c1ccccc1Br (stereo not given)	-1	-1	.	3	-6	5	.	.
CN1C2C=C3C(C#N)=C(N)C(C#N)(C#N)[C@H](c4c(F)cccc4F)[C@H]3C1CC2 (stereo not given in full)	7	6	-4	-4	-7	-5	.	.
COCCNC(=O)C(C#N)=Cc1ccc(-c2ccc(OC)cc2[N+](=O)[O-])o1	.	.	-7	.	.	.	.	.
COC(=O)c1c(C)oc2ccc(N(C(=O)c3ccncc3)S(=O)(=O)c3ccccc3)cc12	29	-2	.	-2	17	-2	.	.
CCCCOC(=S)NC(=O)c1sc2ccccc2c1Cl	4	0	.	-11	43*	-3	18	-8
C#CCOCCOCCOCCNc1nc(N2CCOCC2)nc(N2CCN(C(=O)CCCCCCCCCCNC(=O)C(C(C)CC)n3cc(CCCCCN)nn3)CC2)n1 (stereo not given)	.	.	18	.	.	.	.	.
Cc1cc(C)c2nc(SCC(=O)NNC(=O)c3ccco3)c(C)cc2c1	4	.	9	-12	44*	6	45*	-2
NC(=O)C1CCN(C(=O)c2ccc3nc(-c4ccccc4)c(-c4ccccc4)nc3c2)CC1	0	1	7	-7	47*	1	53*	-2
N=C1C(c2ccccc2)=C(O)CN1c1ccccc1	1	-3	1	-20	29*	-2	8	-1
CC(C)(C)OC(=O)CC1CC=CCC(CC(=O)NCCO)C(=O)NC(c2ccccc2)COC1=O (stereo not given)	.	.	0	.	.	.	.	.
SMILES	RecA splice inh	BJeLR viability	Mtb hypoxia rep	PrP UTR inh	PrPC TRFRET	SARS 3CLpro inh	PrPC TRFRET cf	LD9 tox
CCOc1cc(C(=S)N2CCCC2)ccc1OCc1ccccc1	3	-4	14	16	27*	0	7	-5
CCn1cc(C(=O)NCc2ccco2)c(=O)c2cc(S(=O)(=O)N3CCC(C)CC3)ccc21	-1	7	.	-19	1	0	.	.
CCCOc1ccc(C=c2sc3ncnn3c2=O)cc1	.	.	-2	.	.	.	.	.
O=C1OCC2=C1C(c1ccc(F)cc1)c1cc3c(cc1N2)OCO3 (stereo not given)	.	.	3	50	13	-7	.	.
CC(=O)c1sc(C(C)(C)C)cc1NC(=O)c1ccccc1C(=O)O	-3	-2	-5	3	36*	9	81*	-1
COC(=O)NN=Cc1cc(C)n(-c2ccccc2)c1C	.	.	-5	.	.	.	.	.
CC(=NNc1ccc2ccccc2n1)c1ccccn1	.	.	.	.	10	.	.	.
O=C(O)C1=CC(c2cccs2)CC(OCCCCO)O1 (stereo not given)	.	.	-5	.	.	.	.	.
CC(O)C1CCC2C3CCC4CC(O)CC[C@]4(C)C3C(=O)C[C@]12C (stereo not given in full)	.	.	-2	.	.	.	.	.
C=C1C(=O)[C@]23C[C@H]1CC[C@H]2[C@]1(C)CCC[C@@](C)(C(=O)OC)[C@H]1C[C@@H]3O	.	.	.	.	60*	.	71*	96*
O=[N+]([O-])c1ccc(NN=Cc2ccc[nH]2)cc1	.	.	9	.	.	.	.	.
Cc1nc(SCC(=O)N2CCOCC2)c2c(C)c(C)sc2n1	-1	7	5	-9	5	-1	.	.
COC(=O)c1[nH]c2c(c1C)C(=O)CC(c1cc(OC)ccc1OC)C2 (stereo not given)	2	16	.	-16	-9	0	.	.
Cc1nc(SCC(=O)NNC(=O)c2ccc(F)cc2)c2ccccc2n1	.	.	.	-30	82*	.	100*	-6
CC(=NNC(=O)COc1ccccc1)c1cccs1	.	.	5	.	.	.	.	.
O=C1N(CC(=O)N2CCc3ccccc32)CCN1Cc1ccc(Cl)cc1	2	0	.	0	46*	9	2	-1
CCOCCCNc1ncnc2c1[nH]c1ccccc12	4	4	18	-12	13	-6	.	.
O=C(NCc1ccco1)c1cccc(-c2nnc(-c3ccccc3)o2)c1	3	0	10	-21	26*	3	15	4
O=C(CCl)Nc1ccccc1Sc1ccccc1	.	6	14	-9	-6	0	.	.
Cn1nnnc1SCc1nc2scc(-c3ccc(Cl)cc3)c2c(=O)[nH]1	-7	4	-12	-30	32*	3	26*	6
Cc1ccc(S(=O)(=O)N2CCOC23CCN(C(=O)c2ccc(Cl)cc2Cl)CC3)cc1	6	3	-2	-17	48*	2	32*	0
COc1ccc(Cl)cc1-c1n[nH]c(=S)o1	1	1	.	-20	69*	-2	85*	-1
COc1ccc(OC)c(-c2csc(NC(=O)Cc3ccc(F)cc3)n2)c1	8	-6	9	-19	14	4	.	.
